Several values for one entry are separate records, joined by “and”; a condition that tells them apart may be missing. Equal entries are not always repeated. Records with an inconclusive call do not appear. For part of these data: Entries with a potency or affinity are not part of this list. Activity calls are given as the source filed them.
Experiments:
[1] = qHTS profiling of the MIPE4 collection as inhibitors of Plasmodium falciparum (3D7) proliferation (AID 743344; call rule not given here;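 further: scaled between DMSO vehicle wells and 0.29 µM artemisinin as full inhibition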); details: P. falciparum 3D7 in erythrocytes, SYBR Green DNA fluorescence, 72 h; at 28.5 µM unless noted
Summary of the method: (§1)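 Parasite DNA was quantified by SYBR Green I fluorescence (ex 485, em 535 nm) after overnight lysis in saponin/Triton buffer at room temperature. Cultures at 0.3% parasitemia and 2.5% hematocrit were first exposed to compound for 72 h at 37 C; signals were normalised to artemisinin (0.29 uM) and vehicle wells.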

[2] = qHTS profiling of the MIPE4 collection as inhibitors of Plasmodium falciparum (DD2) proliferation (AID 743345; call rule not given here); details: P. falciparum Dd2 in erythrocytes, SYBR Green DNA, 72 h; at 28.5 µM unless noted
Summary of the method: as §1

[3] = qHTS profiling of the MIPE4 collection as inhibitors of Plasmodium falciparum (DD2) proliferation (Rep 2) (AID 743346; call rule not given here); details: P. falciparum Dd2 in erythrocytes, SYBR Green DNA, 72 h; at 28.5 µM unless noted
Summary of the method: as §1

[4] = qHTS profiling of the MIPE4 collection as inhibitors of Plasmodium falciparum (HB3) proliferation (AID 743347; call rule not given here;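 further: plate controls were DMSO vehicle wells for no effect and artemisinin wells for full effect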); details: P. falciparum HB3 in erythrocytes, SYBR Green DNA, 72 h; at 28.5 µM unless noted
Summary of the method: as §1

[5] = Ebola virus entry assay, green fluorescence channel
[6] = Ebola virus entry assay, blue channel fluorescence
[7] = qHTS Assay for Identifying Gametocytocidal Compounds (AID 743244); further: potency means the concentration at half of the fitted maximal effect;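 on max response: on the % scale 0 is the no-effect control and ±100 the full control effect; actives lower the fluorescent signal which means gametocytes are killed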; details: P. falciparum 3D7 stage III-V gametocytes, alamarBlue, 72 h; max response: stronger effect = lower value
Summary of the method: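 Fluorescence at Ex 525/Em 598 nm, recorded 24 h after alamarBlue addition, reports residual metabolic activity of 3D7 gametocytes (stages III–V) following 72 h compound exposure at 37 °C, 5% CO2.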

[8] = qHTS for compounds that reverse cellular toxicity of Amyloid beta (A-beta) peptide in yeast: LOPAC Validation Assay (AID 720559);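 further: plate controls were DMSO for no effect and equimolar ferric chloride plus clioquinol rescue for full effect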
Summary of the method: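 Here, A-beta-toxic yeast grow with test compounds at 30 C for 48 hr before optical density at 600 nm is recorded; data are normalized against DMSO and the FeCl3-clioquinol control.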

[9] = qHTS for Activators of Parkin Expression: LOPAC Validation Assay (FLuc Reporter) (AID 720573;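 further: 0% = DMSO and 100% = positive control compounds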)
Summary of the method: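 Readout is FLuc luminescence from neuronal reporter cells (Parkin promoter, FLuc plus NLuc) after 24 h compound exposure in dose response. Values normalized to neutral DMSO and positive-control compounds.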

[10] = qHTS assay for small molecule agonists of the antioxidant response element (ARE) signaling pathway measured by Nrf2-dependant transcriptional activity (AID 720636; active means well fitted curve in the direction sought with a large enough effect in the repeat runs; an effect the other way counts as inactive or inconclusive;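 further: HepG2 cells with an ARE-driven luciferase reporter; % of control where 0% means no effect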)
Summary of the method: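 Reporter gene assay, HepG2 ARE-luc: 16 hr compound, 37 C, 5% CO2; read-out luciferase luminescence.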

[11] = qHTS assay for small molecule antagonists of the retinoid-related orphan receptor gamma (ROR-gamma) signaling pathway - cell viability counter screen (AID 720652; active means well fitted curve in the direction sought with a large enough effect in the repeat runs; an effect the other way counts as inactive or inconclusive;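 further: CHO reporter cells with doxycycline-induced ROR-gamma expression; compound exposure lasted 16 hr before ATP read; on the % scale 0 is the no-effect control and ±100 the full control effect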)
Summary of the method: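 Steps: seed CHO cells bearing TET-inducible ROR and ROR response element-luciferase; rest 5 hr at 37 C; add compound, then doxycycline; incubate 16 hr; add CellTiter-Glo and read luminescence as ATP-based viability.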

[12] = qHTS assay for small molecule agonists of the antioxidant response element (ARE) signaling pathway measured by Nrf2-dependant transcriptional activity - cell viability counter screen (AID 720653; active means well fitted curve in the direction sought with a large enough effect in the repeat runs; an effect the other way counts as inactive or inconclusive; further: on the % scale 0 is the no-effect control and ±100 the full control effect); details: ARE-bla HepG2 viability, CellTiter-Glo ATP luminescence, 16 h; max response: stronger effect = lower value
Summary of the method: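 ARE-bla HepG2 cells (2,000/well) rested 5 hrs at 37C/5% CO2, then exposed to compounds in DMSO for 16 hrs. Viability was read in the same wells as intracellular ATP by luminescence, 30 min at room temperature after reagent addition.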

[13] = target: T1, Hexokinase-4 (Homo sapiens) + Glucokinase regulatory protein (Homo sapiens) (UniProt P35557+Q14397); test: qHTS assay for inhibitors of recombinant human GCK-GKRP interaction: Diaphorase-coupled assay (AID 743205)
Summary of the method: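 Signal derives from resorufin generated by diaphorase, linked to GCK turnover of glucose (5 mM) and ATP (0.4 mM). Enzyme complex was added after a 20-minute compound preincubation and monitored for 30 minutes.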

[14] = target: T1, Hexokinase-4 (Homo sapiens) + Glucokinase regulatory protein (Homo sapiens); test: qHTS assay for inhibitors of recombinant human GCK-GKRP interaction: ADP-Glo assay (AID 743206);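 further: plate controls were DMSO plus enzyme for no effect and no enzyme for full effect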
Summary of the method: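 Pin-transferred compounds meet a 15 nM GST-GCK/15 nM FLAG-GKRP/2 uM S6P mix (dispense concentrations). ATP is then added to 0.4 mM final with 5 mM glucose, and the reaction runs 60 min at room temperature. ADP is quantified luminescently.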

[15] = target: T1, Hexokinase-4 (Homo sapiens) + Glucokinase regulatory protein (Homo sapiens); test: qHTS assay for inhibitors of recombinant human GCK-GKRP interaction: HTRF assay (AID 743207);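 further: 0% = DMSO with GCK present and -100% = DMSO wells lacking GCK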
Summary of the method: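 Titration screening format: recombinant GST-GCK and FLAG-GKRP at 5 nM, S6P at 2 uM, labelled anti-tag antibodies, 60 min at RT, dual-wavelength HTRF readout.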

[16] = qHTS assay for cell viability of HEK293 cells (AID 743288); details: ATP luminescence (CellTiter-Glo), 18 h; max response: stronger effect = lower value; further: on the % scale 0 is the no-effect control and ±100 the full control effect; nearly all actives have a fitted effect of over 50% in size
Summary of the method: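 HEK293, 18 h, 37 C, ATP luminescence. Cells at 2,000/well were allowed at least 5 h to settle before dosing; CellTiter-Glo developed 30 min at RT.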

[17] = qHTS assay for cell viability of the p53RE-bla HCT-116 cell line (AID 743292); further: on the % scale 0 is the no-effect control and ±100 the full control effect; nearly all actives have a fitted effect of over 55% in size
Summary of the method: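 Readout: CellTiter-Glo luminescence after 30 min RT. Treatment: compounds in DMSO, 16 h, 37 C. Cells: CellSensor p53RE-bla HCT-116, 4,000/well, preincubated 5 h.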

[18] = qHTS profiling for inhibitors of Plasmodium falciparum (3D7) proliferation (AID 743322; call rule not given here;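 further: infected erythrocytes exposed to compound for 72 h before lysis; 100% = DMSO vehicle wells and 0% = 0.29 µM artemisinin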); details: P. falciparum 3D7 proliferation; at 28.7 µM (top of the series)
Summary of the method: as §1

[19] = qHTS profiling for inhibitors of Plasmodium falciparum (DD2) proliferation (AID 743323; call rule not given here); details: lower = more inhibition; at 28.7 µM (top of the series)
Summary of the method: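 Parasite DNA quantified by SYBR Green fluorescence (ex 485, em 535 nm) after saponin/Triton lysis and overnight dark incubation. Cultures: 0.3% parasitemia, 2.5% hematocrit, 72 h, 37 C; data scaled between DMSO and 0.29 uM artemisinin.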

[20] = qHTS profiling for inhibitors of Plasmodium falciparum (HB3) proliferation (AID 743324); details: Plasmodium falciparum HB3 blood-stage proliferation; at 28.7 µM (top of the series);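 further: 100% = DMSO vehicle wells and 0% = artemisinin-treated control wells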
Summary of the method: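 SYBR Green fluorescence (485 ex/535 em) of lysed cultures, incubated overnight at room temperature in the dark, quantifies parasite DNA. Infected erythrocytes at 0.3% parasitemia and 2.5% hematocrit were exposed 72 h; values normalized to DMSO and 0.29 uM artemisinin controls.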
Wherever efficacy is given: 0% is about no effect.

T1 sequence (P35557 whole entry, looked up): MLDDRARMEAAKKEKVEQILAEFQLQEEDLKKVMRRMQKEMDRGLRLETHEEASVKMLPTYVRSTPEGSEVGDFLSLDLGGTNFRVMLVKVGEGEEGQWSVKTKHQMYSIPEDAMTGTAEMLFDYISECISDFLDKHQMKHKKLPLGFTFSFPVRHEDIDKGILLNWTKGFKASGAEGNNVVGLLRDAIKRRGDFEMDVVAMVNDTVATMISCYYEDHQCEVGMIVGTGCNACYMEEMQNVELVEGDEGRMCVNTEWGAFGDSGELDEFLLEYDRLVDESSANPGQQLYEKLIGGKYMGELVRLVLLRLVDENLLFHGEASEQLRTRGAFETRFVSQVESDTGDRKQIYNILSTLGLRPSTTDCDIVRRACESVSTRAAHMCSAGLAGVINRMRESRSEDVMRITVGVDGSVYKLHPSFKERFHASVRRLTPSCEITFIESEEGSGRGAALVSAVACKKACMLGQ
T1 sequence (Q14397 whole entry, looked up): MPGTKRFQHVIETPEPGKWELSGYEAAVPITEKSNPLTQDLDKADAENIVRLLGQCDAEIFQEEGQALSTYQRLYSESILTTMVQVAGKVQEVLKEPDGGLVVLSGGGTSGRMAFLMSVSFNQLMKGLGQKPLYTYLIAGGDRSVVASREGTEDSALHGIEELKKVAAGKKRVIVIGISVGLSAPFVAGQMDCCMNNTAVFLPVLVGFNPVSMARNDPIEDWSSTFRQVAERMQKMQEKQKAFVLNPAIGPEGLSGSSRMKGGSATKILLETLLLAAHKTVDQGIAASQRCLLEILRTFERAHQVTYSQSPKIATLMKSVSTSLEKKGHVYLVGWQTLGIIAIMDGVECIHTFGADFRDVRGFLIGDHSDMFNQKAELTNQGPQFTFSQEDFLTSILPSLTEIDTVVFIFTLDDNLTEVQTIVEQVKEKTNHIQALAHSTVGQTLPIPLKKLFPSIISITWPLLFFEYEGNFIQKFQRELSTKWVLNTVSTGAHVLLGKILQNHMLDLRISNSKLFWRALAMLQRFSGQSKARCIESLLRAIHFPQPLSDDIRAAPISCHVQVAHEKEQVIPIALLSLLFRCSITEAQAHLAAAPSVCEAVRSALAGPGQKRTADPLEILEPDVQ

Structure (SMILES): CCOC(=O)c1ncn2c1CN(C)C(=O)c1cc(F)ccc1-2
- parasite growth, % of DMSO control [1]: 69.1%
- parasite growth remaining, % of DMSO control (lower = more inhibition) [2]: 84.4%
- parasite growth, % of control (lower = inhibition) [3]: 74.8%
- growth, % of control [4]: 94.6%
- efficacy [5]: -22.5% (inactive)
- outcome [6]: inactive

Structure (SMILES): O=C1CC[C@@]2(O)[C@H]3Cc4ccc(O)c5c4[C@@]2(CCN3CC2CC2)[C@H]1O5
- max response [7]: 19% (inactive)
- parasite growth, % of DMSO control [1]: 94.1%
- parasite growth remaining, % of DMSO control (lower = more inhibition) [2]: 113%
- parasite growth, % of control (lower = inhibition) [3]: 64.4%
- growth, % of control [4]: 83.3%
- efficacy [5]: -27.7% (inactive)
- outcome [6]: inactive

Structure (SMILES): NCC(O)c1ccc(O)cc1 (configuration not stated)
- outcome [8]: inactive
- outcome [9]: inactive
- Potency [10]: inactive
- Potency [11]: inactive
- max response [12]: -9.13% (inactive)
- outcome [13]: inactive
- outcome [14]: inactive
- outcome [15]: inactive
- max response [7]: 3.16% (inactive) and 11.7% (inactive)
- max response [16]: 1.63% (inactive)
- Potency [17]: inactive
- efficacy [5]: -25.6% (inactive)

Structure (SMILES): c1ccc(C2CC2)c(OCC2=NCCN2)c1
- outcome [8]: inactive
- outcome [9]: inactive
- outcome [13]: inactive
- outcome [14]: inactive
- outcome [15]: inactive
- max response [7]: -3.84% (inactive) and 23.7% (inactive)
- efficacy [5]: 46.8% (inactive)

Structure (SMILES): Nc1ccncc1
- outcome [8]: inactive
- outcome [9]: inactive
- Potency [10]: inactive
- outcome [13]: inactive
- outcome [14]: inactive
- outcome [15]: inactive
- max response [7]: 0.934% (inactive) and 25.7% (inactive)
- max response [16]: -3.71% (inactive)
- Potency [17]: inactive
- efficacy [5]: -10% (inactive)

Structure (SMILES): C#CCN(C)[C@H](C)Cc1ccccc1
- max response [7]: -11.5% (inactive)
- parasite growth, % of DMSO control [1]: 92.5%
- parasite growth remaining, % of DMSO control (lower = more inhibition) [2]: 97.8%
- parasite growth, % of control (lower = inhibition) [3]: 124%
- growth, % of control [4]: 95.7%
- efficacy [5]: 21.9% (inactive)
- outcome [6]: inactive

Structure (SMILES): CO[C@]12CC[C@@]3(C[C@@H]1[C@](C)(O)C(C)(C)C)[C@@H]1Cc4ccc(O)c5c4[C@@]3(CCN1CC1CC1)[C@H]2O5
- parasite growth, % of DMSO control [1]: 5.19% [at 57.2 µM]
- parasite growth remaining, % of DMSO control (lower = more inhibition) [2]: 6.03% [at 57.2 µM]
- parasite growth, % of control (lower = inhibition) [3]: 19.3% [at 57.2 µM]
- growth, % of control [4]: 7.07% [at 57.2 µM]
- efficacy [5]: -151% (inactive)
- outcome [6]: inactive

Structure (SMILES): OCCN1CCN(CCCN2c3ccccc3Sc3ccc(C(F)(F)F)cc32)CC1
- Potency [7]: 11.2 µM (active)
- efficacy [5]: -98.3% (inactive)
- outcome [6]: inactive

Structure (SMILES): C[C@]12CCC(=O)C(O)=C1CC[C@@H]1[C@@H]2CC[C@]2(C)C(=O)CC[C@@H]12
- outcome [8]: inactive
- outcome [9]: inactive
- Potency [10]: inactive
- max response [12]: -0.568% (inactive)
- outcome [13]: inactive
- outcome [14]: inactive
- outcome [15]: inactive
- max response [7]: 8.31% (inactive) and 12.3% (inactive)
- max response [16]: -3.27% (inactive)
- Potency [17]: inactive
- remaining parasite growth % (stronger effect = lower value) [18]: 90.5%
- activity, percent of control [19]: 71.8%
- remaining proliferation (% of control), lower = more inhibition [20]: 108%
- efficacy [5]: -14% (inactive)

Reference: PubChem BioAssay (NCATS)
